TDP1 cell noCPT: qHTS for Inhibitors of human tyrosyl-DNA phosphodiesterase 1 (TDP1): qHTS in cells in absence of CPT | Potency, µM (highest dose often 46.2 µM), inactives show top-dose activity change, negative = growth inhibition, actives largely listed as inhibitors | DT40 Tdp1-/- hTDP1 cells, no CPT, ATP luminescence, 48 h | actives 15% (n = 420,000) | AID 686978, 2013; also: potency is read from the fitted curve at half-maximal effect; nearly all actives have a fitted effect of over 55% in size
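Chicken DT40 Tdp1-/- cells stably complemented with human TDP1 were seeded at 400 cells/well with DMSO in place of 20 nM camptothecin. After compound pinning, cells grew at least 48 hr at 37 °C; viability read by CellTiter-Glo luminescence.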
TDP1 cell CPT: qHTS for Inhibitors of human tyrosyl-DNA phosphodiesterase 1 (TDP1): qHTS in cells in presence of CPT. chicken DT40 Tdp1-/-;hTDP1 cells + 20 nM CPT, ATP luminescence, 48 h. Potency, µM (top dose mostly 46.2 µM), for the others: at the highest dose activity change, negative = growth inhibition, actives largely listed as inhibitors. actives 12% (n = 420,000). AID 686979, 2013; also: potency is read from the fitted curve at half-maximal effect; nearly all actives have a fitted effect of over 55% in size
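Cell growth measured by CellTiter-Glo luminescence after a minimum 48 h, 37 C compound exposure with 20 nM CPT in Tdp1-knockout DT40 cells stably expressing hTDP1, seeded 400/well; qHTS titration format.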
CtBP-E1A inh: qHTS Assay for Inhibitors of the CtBP/E1A Interaction | CtBP / adenovirus E1A interaction (AlphaScreen) | AlphaScreen GST-E1A/His-CtBP binding, 1536-well; stronger effect = lower value | activity change, % (test concentration not listed) | actives 0.49% (n = 340,000) | AID 651724, 2012; in the data active = activity change below about -65%; inconclusive = mostly about -30% to -63%
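Protein mix (5X: 125 nM each GST-E1A, His-CtBP) was incubated with pinned compound 2 h at 37 deg C in dark, in 50 mM Tris pH 8.0 buffer with 300 mM NaCl. Glutathione donor and nickel acceptor beads followed; AlphaScreen signal read after 1 h.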
Six1-Eya2 blk: qHTS Assay for Inhibitors of the Six1/Eya2 Interaction; AlphaScreen GST-Six1/His-Eya2 binding, biochemical; stronger effect = lower value; Homeobox protein SIX1 (Homo sapiens) + Protein phosphatase EYA2 (Homo sapiens), …; activity change, % (concentration not given with the values); actives 0.56% (n = 360,000); in the data active = activity change below about -65%; inconclusive = mostly about -30% to -63%
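AlphaScreen with GST-Six1 and His-Eya2 (5X mix: 250 nM and 500 nM), glutathione donor and nickel acceptor beads; buffer 50 mM Tris pH 8.0, 300 mM NaCl, 1 mM TCEP; 1 h at 37 C in the dark.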
TDP1 block: qHTS Assay for Inhibitors of Tyrosyl-DNA Phosphodiesterase (TDP1). Tyrosyl-DNA phosphodiesterase 1 (Homo sapiens), Q9NUW8. recombinant TDP1, AlphaScreen DNA substrate cleavage. Potency, µM (highest dose often 130 µM), inactives show top-dose activity change, negative = inhibition, usual class: inhibitors. actives 0.28% (n = 350,000); also: potency is read from the fitted curve at half-maximal effect; nearly all actives have a fitted effect of over 40% in size
Target sequence (Q9NUW8 whole entry, looked up): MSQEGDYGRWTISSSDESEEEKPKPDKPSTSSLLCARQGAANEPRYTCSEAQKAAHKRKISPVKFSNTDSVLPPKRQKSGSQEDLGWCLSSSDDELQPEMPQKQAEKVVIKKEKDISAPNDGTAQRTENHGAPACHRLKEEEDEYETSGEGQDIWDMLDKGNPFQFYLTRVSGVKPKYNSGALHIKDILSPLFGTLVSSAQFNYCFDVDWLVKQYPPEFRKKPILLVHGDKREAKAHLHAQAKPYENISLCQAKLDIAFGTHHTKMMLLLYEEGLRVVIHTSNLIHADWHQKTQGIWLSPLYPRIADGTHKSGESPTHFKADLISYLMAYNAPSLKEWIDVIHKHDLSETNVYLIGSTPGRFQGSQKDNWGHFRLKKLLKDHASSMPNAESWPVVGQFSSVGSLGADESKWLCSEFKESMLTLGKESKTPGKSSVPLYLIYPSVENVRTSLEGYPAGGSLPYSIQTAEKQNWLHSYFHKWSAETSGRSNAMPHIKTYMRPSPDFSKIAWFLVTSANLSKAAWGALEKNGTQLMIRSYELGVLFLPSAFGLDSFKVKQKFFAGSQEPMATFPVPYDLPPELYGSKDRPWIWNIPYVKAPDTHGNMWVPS
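Signal: AlphaScreen proximity between streptavidin donor and anti-FITC acceptor beads on intact substrate. Reaction: Tdp1 1 nM, substrate 15 nM final, 5 min RT after 15 min compound preincubation.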
IL1B secr inh: qHTS for Inhibitors of Inflammasome Signaling: IL-1-beta AlphaLISA Primary Screen; THP-1 LPS/ATP IL-1B secretion, AlphaLISA, 16 h; stronger effect = lower value; activity change, % at 57.5 µM; actives 4.7% (n = 360,000); in the data active = activity change below about -50%; inconclusive = mostly about -30% to -49%
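Secreted IL-1B measured by AlphaLISA bead assay after 16 h compound exposure of THP-1 cells; compounds (final up to 57.5 uM) added 1 h before LPS (250 ng/mL) and ATP (1.25 mM) stimulation; lower signal means less secretion.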
* hit, by the source's call; i = inactive; ? = inconclusive; . = not tested or not shown; ! = not confirmed by another sample; [ ] = dose if it differs, or a comment. Sampled rows, rich in hits. Any-hit rate of the full collection: about 18%. Unless noted, calls follow the shape of the dose curve; as a rule, active = well fitted curve in the direction sought with a large enough effect; inconclusive = small, poorly fitted or top-dose-only effect, or another doubt; inactive = no such curve, though single readings can be large; an effect the other way counts as inactive or inconclusive. % is scaled to controls: 0 for no effect and ±100 for the full control effect.

SMILES	TDP1 cell noCPT	TDP1 cell CPT	CtBP-E1A inh	Six1-Eya2 blk	TDP1 block	IL1B secr inh
CN(C(=O)CSc1nnc(COc2ccccc2F)n1N)C1CCCCC1	-3%	-3%	1	3	-1%	4
O=C(NCC(c1cccnc1)N1CCN(Cc2ccccc2)CC1)C(=O)Nc1cccc(F)c1 (stereo not drawn)	23µM*	26µM*	.	.	4%	.
O=S(=O)(NCCC1=CCCCC1)c1cccc(Br)c1	18µM*	?	4	28	-4%	2
O=C(CCC1CCCCC1)NCCN1C2=NC[C@H](Cc3ccc(O)cc3)N2C[C@H]1Cc1ccc(O)cc1	?	?	-8	-14	6%	-4
COCc1c(C(=O)N(C)Cc2ccccc2N2CCCC2)oc2ccccc12	23µM*	?	-29	-21	6%	-16
CC(=O)Nc1ccc(C2=CC(=O)CC(C)(C)C2)cc1	-26%	?	7	2	-1%	-15
C/C(CC(=O)NC1C2CC3CC(C2)CC1C3)=N\NC(=O)Cc1cccs1 (stereo not drawn)	-9%	4%	3	8	2%	16
COc1ccccc1CNC(=O)C(=O)NCCC1CCCCN1S(=O)(=O)c1ccc(C)cc1 (stereo not drawn)	?	?	11	10	.	-1
COC(=O)c1c(N)[nH]c(C(=O)c2ccccc2)c1-c1ccc(Br)cc1	?	16µM*	5	-7	.	34
Cc1ccc(NC(=O)C(=O)c2cc(C)n(-c3ccc(F)cc3)c2C)cc1C	21µM*	?	.	.	6%	.
C=CC1=C(C(=O)O)N2C(=O)[C@@H](NC(=O)/C(=N\OCC(=O)O)c3csc(N)n3)[C@@H]2SC1	.	.	.	.	14µM*	.
COc1ccc(CC(N)c2csc(Nc3cccc(OC)n3)n2)cc1 (stereo not drawn)	13µM*	15µM*	-21	-8	.	0
COC(=O)c1ccc2nc(-c3ccccc3)c(Cc3cccc(F)c3)n2c1	?	?	4	1	.	18
Cc1cc(NC(=O)CN(C)S(=O)(=O)c2ccc3c(c2)CCC(=O)N3)ccc1Br	21µM*	29µM*	.	.	2%	.
COc1ccc(-c2nc3ccccc3o2)cc1NC(=O)c1cc(Br)ccc1OC	9%	13%	.	.	2%[12.3 µM]	.
O=C(COC(=O)/C=C/c1cccs1)NC(=O)Cc1ccccc1	-18%	-11%	4	-22	5%	25
O=C(CNC(=S)N(Cc1ccccc1)Cc1ccccc1F)NCc1ccc(Cl)cc1	?	?	0	0	1%	-83*
O=C(c1ccccc1Br)N1CCC(c2nc3ccccc3s2)CC1	29µM*	?	.	2	-5%	-17
CCN(CC)S(=O)(=O)c1ccc2oc(SCc3ccc(F)cc3)nc2c1	21µM*	?	32	12	-7%	-6
CNC(=O)C1(C)CCN1C(=O)c1ccccc1CCc1ccccc1 (stereo not drawn)	-10%	-26%	-5	5	.	-17
CCOC(=O)c1c(NC(=O)c2nc(S(C)(=O)=O)ncc2Cl)sc(C(C)=O)c1C	0.92µM*	0.58µM*	.	.	6%	.
Cc1ccccc1C(=O)NC(CC(C)C)C(=O)Nc1ccc(S(N)(=O)=O)cc1 (stereo not drawn)	-8%	-17%	4	-2	0%	15
O=C(Cc1cccc(NC(=O)C2CCCN(C(=O)c3ccccc3)C2)c1)Nc1ccc(C(=O)N2CCCCC2)cc1 (stereo not drawn)	-15%	6%	2	-2	.	-5
O=C(Nc1ccc(N2CCN(C(=O)c3ccccc3)CC2)cc1)c1ccc([N+](=O)[O-])o1	1.8µM*	2.1µM*	.	-9	-15%	-96*
CC1=N/C(=C\c2ccc([N+](=O)[O-])cc2)C(=O)N1c1cc(Cl)ccc1C	9.2µM*	10µM*	-8	-5	-2%	-18
SMILES	TDP1 cell noCPT	TDP1 cell CPT	CtBP-E1A inh	Six1-Eya2 blk	TDP1 block	IL1B secr inh
CS(=O)(=O)Nc1ccc(C2=NN(S(=O)(=O)c3ccccc3)C(c3cccs3)C2)cc1 (stereo not drawn)	?	-17%	.	-4	3%	-6
Cc1ccc(C(=O)c2oc3ccccc3c2N)cc1	?	16µM*	2	15	2%[56.1 µM]	-10
O=C(CCC(=O)N1CCN(c2ccc(Cl)c(Cl)c2)CC1)c1ccccc1	18µM*	21µM*	.	-1	0%	-9
O=C(O)c1ccc(NC(=S)NC(=O)c2cccc(COc3ccccc3)c2)cc1	3%	-26%	1	-7	8%	-54*
O=C(Nc1cc(C(=O)Nc2ccc(S(=O)(=O)O)cc2S(=O)(=O)O)cc(C(=O)Nc2ccc(S(=O)(=O)O)cc2S(=O)(=O)O)c1)Nc1cc(C(=O)Nc2ccc(S(=O)(=O)O)cc2S(=O)(=O)O)cc(C(=O)Nc2ccc(S(=O)(=O)O)cc2S(=O)(=O)O)c1	-21%	?	.	.	5µM*	.
Cc1ccc(S(=O)(=O)c2nc(-c3ccccc3)oc2N2CCCCCC2)cc1	21µM*	23µM*	.	.	.	.
Cc1ccc(S(=O)(=O)Nc2cc3c(cc2C)n(C)c(=O)c(=O)n3C)c(C)c1	?	-29%	.	.	1%	.
Cn1c(=O)oc2cc(S(=O)(=O)NC(Cc3ccccc3)C(=O)Nc3ccc(F)c(Cl)c3)ccc21 (stereo not drawn)	-22%	0%	.	.	-1%	.
NCCSc1c(-c2ccc(Cl)cc2)[nH]c2ccccc12	?	?	0	-10	7%	-65*
Clc1cccc(CON/C=N/c2ncnc3sccc23)c1	10µM*	18µM*	14	10	-2%	-12
CCC(C)C(=O)Nc1cccc(SC)c1 (stereo not drawn)	.	.	.	.	0%	.
CC(C)NC(=O)c1cc2cc(Br)ccc2oc1=O	23µM*	?	2	1	6%	0
COc1cccc(NC(=O)c2oc3ccc(S(=O)(=O)N4CCOCC4)cc3c2C)c1	13µM*	15µM*!	-29	-14	8%	-10
CCOc1ccc(OCC(=O)Nc2ccc(N3CCCCC3)cc2)cc1	-10%	-2%	-2	-4	4%	-4
O=C(N/N=C/c1ccccc1C(=O)O)c1ccccc1Br	-3%	19%	6	14	-3%	12
COCCn1c(SCC(=O)Nc2ccc3[nH]c(=O)[nH]c3c2)nc2ccccc21	?	5%	0	-3	0%	14
Cn1nccc1C(=O)N1CCCC(N2CCN(c3cccc(C(F)(F)F)c3)CC2)C1 (stereo not drawn)	.	.	.	.	3%	.
COc1ccc(-n2c(SCC(=O)N3CCC(C(=O)O)CC3)nc3ccccc3c2=O)cc1OC	-6%	12%	0	-11	4%	26
